Drawing on the supplement of paper PMC9262897, “Low-cost anti-mycobacterial drug discovery using engineered E. coli” (Nature Communications, 2022), this text covers growth for nine molecules.

Where a name gives a salt, the structure may show the parent alone. ± gives the standard deviation of the averaged measurements.

What all share (experiment): growth (OD600 after 10 h); higher = more growth (less inhibition)
Experiment [1] has as its system E. coli TESEC Alr+ wild-type control. The conditions noted are these: compound 0.1 mM; raw OD600 reference: median of DMSO wells 0.241, cell-free background 0.041. On the procedure: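 TESEC Mtb Alr E. coli, or the Alr+ wild-type control, in 384-well plates with Prestwick library compounds at 0.1 mM and 1% DMSO, across arabinose induction levels of 1E3 to 1E7 nM. Growth is read as OD600 after 10 h at 37 °C in triplicate biological replicates.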

The subject of experiment [2] is E. coli TESEC Mtb Asd. To be noted: compound 0.1 mM. On the procedure: (§1)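 TESEC E. coli strains in which the native enzyme is deleted and replaced by arabinose-inducible Mtb Asd, DapB, CysH or TrpD, each grown in its selective medium. Strains were screened against the Prestwick library at 0.1 mM and 1% DMSO in 384-well format at low and high arabinose induction. Growth is read as OD600 after 10 h in triplicate.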

Experiment [3] has as its system E. coli TESEC Mtb DapB. The conditions noted are these: compound 0.1 mM. On the procedure: as §1
For experiment [4], the system named is E. coli TESEC Alr+ wild-type control. The conditions noted are these: compound 0.1 mM; raw OD600 reference: median of DMSO wells 0.49, cell-free background 0.052. On the procedure: (§2)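 TESEC Mtb Alr E. coli (ΔaraC ΔtolC ΔentC Δalr ΔdadX, arabinose-inducible Mtb Alr) or the Alr+ wild-type control strain, grown in defined M9-fructose medium without D-alanine in 96-well plates with Prestwick library compounds at 0.1 mM and 1% DMSO. Low Alr induction is 0.1 µM arabinose and high induction is 10 mM arabinose.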

The test system of experiment [5] is E. coli TESEC Mtb Alr. To be noted: compound 0.1 mM. On the procedure: as §2
Setting [6] is: arabinose induction (level): High, raw OD600 reference: median of DMSO wells 0.331, cell-free background 0.041.
The mark [7] stands for this setting: arabinose induction (level): Low, raw OD600 reference: median of DMSO wells 0.417, cell-free background 0.041.
Where [8] appears, read: arabinose induction (level): High, raw OD600 reference: median of DMSO wells […], cell-free background 0.041.
Where [9] appears, read: arabinose induction (level): Low, raw OD600 reference: median of DMSO wells 0.227, cell-free background 0.041.
Where [10] appears, read: arabinose 100 nM, raw OD600 reference: median of DMSO wells 0.413, cell-free background 0.052.
Setting [11] is: arabinose 10000000 nM, raw OD600 reference: median of DMSO wells […], cell-free background 0.052.

For `Clc1ccc(Cn2c(CN3CCCC3)nc3ccccc32)cc1` [Clemizole hydrochloride], the growth in experiment [1] amounted to 0.151 ± 0.0091; in experiment [2] (setting [6]), 0.174 ± 0.038; in experiment [2] (setting [7]), 0.135 ± 0.0075; in experiment [3] (setting [8]) it was 0.156 ± 0.027; in experiment [3] (setting [9]), 0.212 ± 0.079; in experiment [4] it was 0.452 ± 0.049. For the same molecule, the growth in experiment [5] (setting [10]) is 0.406 ± 0.011; in experiment [5] (setting [11]), 0.185 ± 0.055.

As for `CCN(CC)C(=S)SSC(=S)N(CC)CC` [Disulfiram], the growth was 0.278 ± 0.0078 in experiment [1]; 0.192 ± 0.028 in experiment [2] (setting [6]); 0.33 ± 0.034 in experiment [2] (setting [7]); 0.161 ± 0.013 in experiment [3] (setting [8]); 0.211 ± 0.01 in experiment [3] (setting [9]); 0.443 ± 0.066 in experiment [4]. For the same molecule, the growth in experiment [5] (setting [10]) came to 0.23 ± 0.093; in experiment [5] (setting [11]), 0.146 ± 0.008.

Turning to `CC(=O)Oc1ccccc1C(=O)Nc1ncc([N+](=O)[O-])s1` [Nitazoxanide], the growth stood at 0.0514 ± 0.01 in experiment [1]; 0.0632 ± 0.0045 in experiment [2] (setting [6]); 0.05953 ± 0.00059 in experiment [2] (setting [7]); 0.0545 ± 0.0006 in experiment [3] (setting [8]); 0.0559 ± 0.0026 in experiment [3] (setting [9]); 0.0524 ± 0.0014 in experiment [4]. Also, the results for the growth in experiment [5] (setting [10]) and in experiment [5] (setting [11]) were 0.157 ± 0.039 and 0.0545 ± 0.0013, respectively.

For `CC(C)COCC(CN(Cc1ccccc1)c1ccccc1)N1CCCC1` (configuration not stated) [Bepridil hydrochloride], the growth in experiment [1] came to 0.03963 ± 0.00021; in experiment [2] (setting [6]), 0.04653 ± 0.00032; in experiment [2] (setting [7]) it was 0.0475 ± 0.0016; in experiment [3] (setting [8]), 0.0467 ± 0.0011; in experiment [3] (setting [9]), 0.04587 ± 0.00031; in experiment [4], 0.04887 ± 0.00032. For the same molecule, the growth in experiment [5] (setting [10]) came out at 0.304 ± 0.21; in experiment [5] (setting [11]), 0.0512 ± 0.0012.

For `O=C(OCC(O)CO)c1ccccc1Nc1ccnc2cc(Cl)ccc12` (configuration not stated) [Glafenine hydrochloride], the growth in experiment [1] came out at 0.116 ± 0.0048; in experiment [2] (setting [6]), 0.253 ± 0.04; in experiment [2] (setting [7]), 0.17 ± 0.021; in experiment [3] (setting [8]), 0.196 ± 0.0089; in experiment [3] (setting [9]) it was 0.276 ± 0.059; in experiment [4] it was 0.374 ± 0.0054. Moreover, the values for the growth in experiment [5] (setting [10]) and in experiment [5] (setting [11]) were 0.384 ± 0.022 and 0.149 ± 0.02, respectively.

As to `CC(=O)c1ccc2c(c1)N(CCCN(C)C)c1ccccc1S2` [Acetopromazine maleate salt], the growth in experiment [1] stood at 0.183 ± 0.0048; in experiment [2] (setting [6]) it was 0.214 ± 0.025; in experiment [2] (setting [7]), 0.301 ± 0.033; in experiment [3] (setting [8]), 0.188 ± 0.012; in experiment [3] (setting [9]), 0.217 ± 0.021; in experiment [4], 0.47 ± 0.012. The results for the growth in experiment [5] (setting [10]) and in experiment [5] (setting [11]) were 0.399 ± 0.011 and 0.322 ± 0.015, respectively.

With `CC1(C)OC(=O)NC1=O` [Dimethadione], the growth was determined as 0.243 ± 0.0066 in experiment [1]; 0.292 ± 0.005 in experiment [2] (setting [6]); 0.414 ± 0.022 in experiment [2] (setting [7]); 0.182 ± 0.0086 in experiment [3] (setting [8]); 0.199 ± 0.05 in experiment [3] (setting [9]); 0.526 ± 0.075 in experiment [4]. The values for the growth in experiment [5] (setting [10]) and in experiment [5] (setting [11]) were 0.406 ± 0.017 and 0.347 ± 0.011, respectively.

As to `CN(C)CCCN1c2ccccc2CCc2ccc(Cl)cc21` [Clomipramine hydrochloride], the growth came to 0.04137 ± 0.00021 in experiment [1]; 0.0467 ± 0.00076 in experiment [2] (setting [6]); 0.0482 ± 0.0034 in experiment [2] (setting [7]); 0.0466 ± 0.00055 in experiment [3] (setting [8]); 0.0467 ± 0.00083 in experiment [3] (setting [9]); 0.202 ± 0.26 in experiment [4]. The values for the growth in experiment [5] (setting [10]) and in experiment [5] (setting [11]) were 0.4115 ± 0.0024 and 0.193 ± 0.066, respectively.

Regarding `CC(=O)N1CCN(c2ccc(OCC3COC(Cn4ccnc4)(c4ccc(Cl)cc4Cl)O3)cc2)CC1` (configuration not stated) [Ketoconazole], the growth amounted to 0.05323 ± 0.00038 in experiment [1]; 0.0601 ± 0.0054 in experiment [2] (setting [6]); 0.0507 ± 0.0015 in experiment [2] (setting [7]); 0.0759 ± 0.0062 in experiment [3] (setting [8]); 0.0712 ± 0.0069 in experiment [3] (setting [9]); 0.0814 ± 0.011 in experiment [4]. Further, the values for the growth in experiment [5] (setting [10]) and in experiment [5] (setting [11]) were 0.32 ± 0.041 and 0.0608 ± 0.0022, respectively.
